Data reported in the antibiotic and cytotoxicity screens of Wong et al. (2023).
Out of some 39,000 compounds screened, about 3,300 (8.5%) were called active. This is one part of a sample in which actives are shown more often than they occur.

System: HepG2
Test: cytotoxicity call (relative viability < 0.9)
Settings: 10 µM

| Structure (SMILES) | cytotoxicity call |
| --- | --- |
| C[C@H](CO)N1C[C@H](C)[C@H](CN(C)Cc2ccc(-c3ccccc3)cc2)Oc2ccc(NC(=O)Nc3ccccc3)cc2CC1=O | active |
| C[C@H](CO)N1C[C@H](C)[C@H](CN(C)Cc2ccc3c(c2)OCO3)Oc2ccc(NC(=O)Nc3cccc4ccccc34)cc2CC1=O | inactive |
| C[C@H]1CN([C@@H](C)CO)C(=O)Cc2cc(NC(=O)NC3CCCCC3)ccc2O[C@@H]1CN(C)S(=O)(=O)c1cn(C)cn1 | inactive |
| Cc1ccc(S(=O)(=O)N(C)C[C@H]2OCCCC[C@H](C)Oc3ccc(NS(C)(=O)=O)cc3C(=O)N([C@H](C)CO)C[C@H]2C)cc1 | inactive |
| CCOC(=O)[C@H]1C/C=C/C[C@H](C(=O)OCC)C(=O)O[C@H]2[C@@H](OC)O[C@H](CO)[C@@H](OC(=O)Nc3ccc(OC)cc3)[C@@H]2OC1=O | inactive |
| COc1ccc(NC(=O)Nc2ccc3c(c2)C(=O)N([C@@H](C)CO)C[C@H](C)[C@H](CN(C)Cc2ccc(C(=O)O)cc2)OCCCC[C@H](C)O3)cc1 | inactive |
| O=C(C[C@@H]1CC[C@@H]2[C@H](COC[C@@H](O)CN2S(=O)(=O)c2ccccc2F)O1)NCc1ccccc1F | inactive |
| COc1ccc(NC(=O)N(C)C[C@@H]2Oc3ccc(NS(C)(=O)=O)cc3CC(=O)N([C@H](C)CO)C[C@@H]2C)cc1 | inactive |
| C[C@H](CO)N1C[C@H](C)[C@H](CN(C)C(=O)Nc2cccc3ccccc23)Oc2ncc(-c3ccc(F)cc3)cc2C1=O | inactive |
| COC(=O)CCCCCCC(=O)N/N=C/[C@H](O)[C@H](O)[C@@H](O)[C@H](C)O | inactive |
| C[C@H]1CCCCO[C@H](CN(C)S(=O)(=O)c2ccc(Cl)cc2)[C@@H](C)CN([C@@H](C)CO)C(=O)c2cc(NC(=O)Nc3ccc(C(F)(F)F)cc3)ccc2O1 | inactive |
| C[C@@H]1CCCCO[C@@H](CN(C)C(=O)Nc2cccc3ccccc23)[C@@H](C)CN([C@H](C)CO)C(=O)c2cc(NC(=O)c3ccncc3)ccc2O1 | inactive |
| C[C@H]1CN([C@@H](C)CO)C(=O)c2cc(NC(=O)Nc3ccc4c(c3)OCO4)ccc2O[C@@H]1CN(C)Cc1ccc(-c2ccccc2)cc1 | active |
| C[C@@H]1CCCCO[C@@H](CN(C)S(C)(=O)=O)[C@H](C)CN([C@@H](C)CO)C(=O)c2cc(NS(=O)(=O)c3ccccc3)ccc2O1 | inactive |
| O=C(c1ccc(Cl)cc1)c1coc2c1cc(O)c1ccccc12 | active |
| C[C@@H]1CN([C@H](C)CO)C(=O)c2cc(-c3cccnc3)cnc2O[C@@H]1CN(C)Cc1ccc(Oc2ccccc2)cc1 | inactive |
| COc1ccc(CN(C)C[C@@H]2OCCCC[C@H](C)Oc3ccc(NC(=O)C4CCCCC4)cc3C(=O)N([C@@H](C)CO)C[C@H]2C)cc1 | active |
| C=CCC[C@H](Cc1ccc(F)cc1)C(=O)OC[C@H](Cc1c[nH]c2ccccc12)NC(=O)[C@@H](CC=C)CC(=O)N[C@H](CO)Cc1ccccc1 | active |
| COc1ccc(CN(C)C[C@@H]2OCCCC[C@@H](C)Oc3ccc(NC(=O)C4CCCCC4)cc3C(=O)N([C@H](C)CO)C[C@@H]2C)cc1 | inactive |
| COc1cccc(S(=O)(=O)N(C)C[C@H]2Oc3ncc(C#CC(C)C)cc3C(=O)N([C@H](C)CO)C[C@@H]2C)c1 | inactive |
| CC(C)C(=O)N1CC[C@H]2CN(CC(=O)N(C)C)S(=O)(=O)[C@@H]2CC1 | inactive |

| Structure (SMILES) | cytotoxicity call |
| --- | --- |
| Cc1ccc(S(=O)(=O)N(C)C[C@H]2OCCCC[C@@H](C)Oc3ccc(NC(=O)Nc4c(C)noc4C)cc3C(=O)N([C@H](C)CO)C[C@H]2C)cc1 | inactive |
| C=CC[C@H](CC(=O)NCCO)C(=O)NC[C@H](OC(=O)[C@@H](CC=C)CC(=O)OC(C)(C)C)c1ccccc1 | inactive |
| O=C(C[C@H]1C=C[C@@H](NC(=O)c2ccc(F)cc2)[C@H](CO)O1)NCc1ccncn1 | inactive |
| C[C@@H]1CN([C@@H](C)CO)C(=O)c2cc(NC(=O)CCCN(C)C)ccc2O[C@@H]1CN(C)Cc1ccncc1 | inactive |
| CN(C)C(=O)c1ccc(-c2cccc(-c3nc(C(=O)NC4CCC4)cc4c3[C@H](CCO)N([S@@](=O)C(C)(C)C)C4)c2)cc1 | inactive |
| COc1ccc(S(=O)(=O)N(C)C[C@H]2OCCCC[C@@H](C)Oc3ccc(NC(=O)Nc4ccc(F)cc4)cc3C(=O)N([C@@H](C)CO)C[C@@H]2C)cc1 | inactive |
| C[C@@H]1CCCCO[C@@H](CN(C)S(=O)(=O)c2ccc(Cl)cc2)[C@@H](C)CN([C@@H](C)CO)C(=O)c2cc(NC(=O)Nc3cccc4ccccc34)ccc2O1 | active |
| C[C@@H]1CN([C@H](C)CO)C(=O)Cc2cc(NC(=O)C3CCCCC3)ccc2O[C@H]1CN(C)Cc1ccc(Cl)c(Cl)c1 | inactive |
| C[C@@H]1CN([C@H](C)CO)C(=O)c2cc(NC(=O)C3CCCCC3)ccc2O[C@@H](C)CCCCO[C@@H]1CN(C)C(=O)CCC(F)(F)F | inactive |
| C[C@H](CO)N1C[C@H](C)[C@@H](CN(C)S(=O)(=O)c2cn(C)cn2)Oc2c(NC(=O)CCCN(C)C)cccc2C1=O | inactive |
| Cc1cccc(/C=C2\CS/C(=C\c3cccc(C)c3)C2=O)c1 | inactive |
| COC(=O)C=Cc1cc(OC)c(OC)c(OC)c1 | inactive |
| C[C@@H]1CN([C@H](C)CO)C(=O)Cc2cc(NC(=O)Nc3ccc(C(F)(F)F)cc3)ccc2O[C@H]1CN(C)Cc1ccc(C(=O)Nc2ccccc2N)cc1 | inactive |
| C[C@@H]1CCCCO[C@H](CN(C)Cc2ccc(C(F)(F)F)cc2)[C@H](C)CN([C@H](C)CO)C(=O)c2cc(NC(=O)Nc3ccc(C(F)(F)F)cc3)ccc2O1 | active |
| C[C@H](CO)N1C[C@H](C)[C@H](CN(C)Cc2ccc(C(F)(F)F)cc2)Oc2ccc(NC(=O)NC3CCCCC3)cc2C1=O | inactive |
| Cc1noc(C)c1S(=O)(=O)N(C)C[C@@H]1OCCCC[C@@H](C)Oc2ccc(NC(=O)Nc3ccc(C(F)(F)F)cc3)cc2C(=O)N([C@H](C)CO)C[C@@H]1C | inactive |
| COCC(=O)Nc1ccc2c(c1)OC[C@H](C)N(Cc1cccc(F)c1)C[C@@H](C)[C@@H](OC)CN(C)C2=O | inactive |
| COC(=O)[C@@H](Cc1ccc(-n2cc(COc3ccccc3/C=C(C)/C=C/C(=O)NO)nn2)cc1)N1CC2=C[C@H](C3CC3)n3c(=O)n(C)c(=O)n3[C@@H]2[C@H]1[C@H](O)Cc1ccccc1 | inactive |
| COc1ccc(NC(=O)Nc2ccc3c(c2)C(=O)N([C@H](C)CO)C[C@H](C)[C@H](CN(C)S(=O)(=O)c2ccc(Cl)cc2)OCCCC[C@@H](C)O3)cc1 | inactive |
| c1n[nH]cc1-c1cn[nH]c1 | inactive |
| C[C@H](CO)N1C[C@H](C)[C@@H](CN(C)C(=O)Nc2cccc3ccccc23)Oc2ccc(NC(=O)Nc3ccccc3)cc2C1=O | inactive |
